Source: PubChem (National Center for Advancing Translational Sciences (NCATS))
This is a sample that favours compounds with a hit; in the whole collection about 19% have one here.
ELG1 repair inh – blocks ELG1-dependent DNA repair in HEK293T cells; HEK293T ELG1-luciferase reporter, luminescence, 16 h; DNA damage induced by 5-fluorouridine; Potency, µM (titrated, usually from 46.1 µM), inactives show at the top dose activity change, negative = inhibition, most hits filed as inhibitors; hit rate 2.3% among 330,000; AID 504467; also: potency is read from the fitted curve at half-maximal effect; nearly all actives have a fitted effect of over 55% in size
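Reporter activity after DNA damage by 5-fluorouridine is monitored. Compound-treated cells incubate 16 hr at 37 °C, then ONE-Glo is added for 30 min before luminescence reading.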
TDP1 cell CPT – growth inhibition of DT40 Tdp1-/-;hTDP1 cells with camptothecin (screen for TDP1 inhibitors); chicken DT40 Tdp1-/-;hTDP1 cells + 20 nM CPT, ATP luminescence, 48 h; Potency, µM (top dose mostly 46.2 µM), without a hit: top-dose activity change, negative = growth inhibition, usual class: inhibitors; hit rate 12% among 420,000; also: potency is read from the fitted curve at half-maximal effect; nearly all actives have a fitted effect of over 55% in size
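Chicken DT40 Tdp1-/- cells complemented with human TDP1, 400 cells/well, exposed to compounds plus 20 nM camptothecin for at least 48 h at 37 C; viability read as ATP content by CellTiter-Glo luminescence.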
Giardia killer – kills Giardia lamblia | Giardia lamblia trophozoite viability | activity change, % at 7.66 µM, hits read low | hit rate 0.15% among 340,000; in the data active = activity change below about -80%; inconclusive = between about -30% and that limit;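 also: parasites exposed to compound for two days anaerobically before the ATP read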
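Viability, read as ATP luminescence: trophozoites at 100 cells/well, compound added, 48 hrs anaerobic at 37 deg C, then 15-30 min room-temperature development before reading.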
TDP1 inh – blocks human tyrosyl-DNA phosphodiesterase 1; recombinant TDP1, AlphaScreen DNA substrate cleavage; hit rate 0.28% among 350,000; Q9NUW8; AID 485290; Potency, µM (titrated, usually from 130 µM), without a hit: top-dose activity change, negative = inhibition, hits mostly inhibitors; also: potency is read from the fitted curve at half-maximal effect; nearly all actives have a fitted effect of over 40% in size
Target sequence (Q9NUW8 whole entry, looked up): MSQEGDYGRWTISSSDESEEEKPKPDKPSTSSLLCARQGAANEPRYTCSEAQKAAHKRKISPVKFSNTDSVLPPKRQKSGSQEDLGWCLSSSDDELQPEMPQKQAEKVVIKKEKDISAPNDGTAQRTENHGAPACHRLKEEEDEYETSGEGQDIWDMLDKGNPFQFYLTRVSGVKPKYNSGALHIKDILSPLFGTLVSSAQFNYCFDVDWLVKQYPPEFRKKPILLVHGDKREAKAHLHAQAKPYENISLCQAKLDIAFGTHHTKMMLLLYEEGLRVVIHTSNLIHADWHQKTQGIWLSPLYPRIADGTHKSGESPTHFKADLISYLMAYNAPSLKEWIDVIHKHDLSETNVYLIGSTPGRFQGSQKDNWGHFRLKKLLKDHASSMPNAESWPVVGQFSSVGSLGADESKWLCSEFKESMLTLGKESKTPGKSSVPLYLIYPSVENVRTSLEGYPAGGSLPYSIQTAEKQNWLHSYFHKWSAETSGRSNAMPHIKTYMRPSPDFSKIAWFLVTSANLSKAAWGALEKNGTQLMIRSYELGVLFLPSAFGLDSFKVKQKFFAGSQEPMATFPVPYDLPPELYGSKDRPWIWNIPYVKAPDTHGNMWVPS
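AlphaScreen read-out: signal falls as enzyme removes the 3' tyrosine-FITC from a 5'-biotinylated DNA oligo (15 nM, 5 min, RT). Enzyme was E. coli-made recombinant Tdp1 at 1 nM, exposed to compound for 15 min beforehand; beads 10 ug/ml, 10 min.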
IL-1B inflam inh – blocks inflammasome-driven IL-1 beta release; activity change, % at 57.5 µM; hit rate 4.7% among 360,000; AID 743279; THP-1 LPS/ATP IL-1B secretion, AlphaLISA, 16 h; stronger effect = lower value; in the data active = activity change below about -50%; inconclusive = mostly about -30% to -49%
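THP-1 cells pretreated 1 hr with compounds (up to 57.5 uM final), then stimulated with LPS (250 ng/mL final) plus ATP (1.25 mM final); secreted IL-1B measured by AlphaLISA after 16 hr, decreased signal indicating inhibition.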
TDP1 cell noCPT – qHTS for Inhibitors of human tyrosyl-DNA phosphodiesterase 1 (TDP1): qHTS in cells in absence of CPT | DT40 Tdp1-/- hTDP1 cells, no CPT, ATP luminescence, 48 h | Potency, µM (top dose mostly 46.2 µM), without a hit: top-dose activity change, negative = growth inhibition, hits mostly inhibitors | hit rate 15% among 420,000 | AID 686978, 2013; also: potency is read from the fitted curve at half-maximal effect; nearly all actives have a fitted effect of over 55% in size
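DT40 Tdp1-/-;hTDP1 cells, no CPT (DMSO vehicle only), 400 cells/well; compounds pin-transferred; ≥48 hr, 37 °C; CellTiter-Glo 30 min RT dark, luminescence read.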
* hit, by the source's call; [ ] = another dose, or the depositor's remark. Unless noted, calls follow the shape of the dose curve; as a rule, active = well fitted curve in the direction sought with a large enough effect; inconclusive = small, poorly fitted or top-dose-only effect, or another doubt; inactive = no such curve, though single readings can be large; an effect the other way counts as inactive or inconclusive. % is scaled to controls: 0 for no effect and ±100 for the full control effect.

CCN(CC(=O)NCc1ccc(Cl)cc1)C(=O)COc1cccc(C(F)(F)F)c1 was read as ELG1 repair inh -11.4%, TDP1 cell CPT inconclusive, Giardia killer 5.8, TDP1 inh -8.3%, IL-1B inflam inh -11.5 and TDP1 cell noCPT inconclusive.
For CCOC(=O)C1=CN(Cc2ccco2)S(=O)(=O)N(CC)C1c1ccc(C(F)(F)F)cc1 (configuration not stated) the results were ELG1 repair inh 5.1%, TDP1 cell CPT 23.1µM*, Giardia killer -25.0, TDP1 inh -0.1%[56.1 µM], IL-1B inflam inh -7.2 and TDP1 cell noCPT 16.4µM*.
Oc1ccccc1C1=NC(c2ccccc2)NC(c2ccccc2)C1 (configuration not stated) was read as TDP1 cell CPT inconclusive, IL-1B inflam inh inconclusive and TDP1 cell noCPT 18.4µM*.
`CC1CCN(CCCCOc2ccccc2Br)CC1` gave ELG1 repair inh -13.5%, TDP1 cell CPT inconclusive, Giardia killer -27.9, TDP1 inh -3.4%, IL-1B inflam inh -23.4 and TDP1 cell noCPT inconclusive.
`Nc1[nH]c(C(=O)c2ccccc2)c(-c2cccnc2)c1C(=O)NC1CCCCC1` gave TDP1 cell CPT -10.6%, IL-1B inflam inh -15.5 and TDP1 cell noCPT inconclusive.
Screening O=[N+]([O-])c1cc(-c2csc(NCCc3nc4cc(Cl)c(N5CCCCC5)cc4n3CCCO)n2)ccc1Cl returned TDP1 cell CPT inconclusive, Giardia killer 6.6, IL-1B inflam inh 5.8 and TDP1 cell noCPT 16.4µM*.
`O=C(NC1CCCC1)C1CCC(CNS(=O)(=O)c2cccs2)CC1` (configuration not stated) gave ELG1 repair inh -9.0%, TDP1 cell CPT -1.9%, Giardia killer -19.2, TDP1 inh 2.6%, IL-1B inflam inh 0.3 and TDP1 cell noCPT -2.3%.
O=C1/C(=C/c2ccc(O)c(O)c2)SC(=S)N1Nc1ccccc1 was read as ELG1 repair inh -4.9%, TDP1 cell CPT inconclusive, Giardia killer 16.9, TDP1 inh 8.1%, IL-1B inflam inh -62.4* and TDP1 cell noCPT inconclusive.
CCOC(=O)C(c1ccccc1)C(Nc1ccc(Cl)c(Cl)c1)c1ccccn1 (configuration not stated) was read as ELG1 repair inh 0.0%, TDP1 cell CPT inconclusive, Giardia killer 32.4, TDP1 inh 7.6%, IL-1B inflam inh 41.2 and TDP1 cell noCPT 9.2µM*.
Screening CCCCCCCN(C(=O)CCl)c1cccc(C)c1 returned ELG1 repair inh -0.7%, TDP1 cell CPT inconclusive, Giardia killer 6.5, TDP1 inh -0.6%, IL-1B inflam inh -105.2* and TDP1 cell noCPT 23.1µM*.
For O=C(O)[C@H](CC(=O)N1C[C@H]2CCCC[C@H]2C1)Cc1ccccc1 the results were TDP1 cell CPT 13.9% and TDP1 cell noCPT -1.3%.
Cc1ccc(S(=O)(=O)N2CCN(CC(=O)NCC3(N4CCOCC4)CCCCC3)CC2)cc1 was read as ELG1 repair inh -2.9%, TDP1 cell CPT -4.4%, Giardia killer -6.4, TDP1 inh -11.5%, IL-1B inflam inh 4.4 and TDP1 cell noCPT -19.7%.
For CCc1noc(C)c1C(=O)N1CCCC(CCC(=O)NCc2ccc(F)c(F)c2)C1 (configuration not stated) the results were ELG1 repair inh 10.1%, TDP1 cell CPT inconclusive, Giardia killer -3.6, IL-1B inflam inh 18.7 and TDP1 cell noCPT inconclusive.
Screening CCc1nnc(NC(=O)c2ccc3ccccc3n2)s1 returned ELG1 repair inh inconclusive, TDP1 cell CPT inconclusive, Giardia killer 16.4, TDP1 inh 11.4%, IL-1B inflam inh 34.2 and TDP1 cell noCPT 18.4µM*.
Screening Cc1nnc(C(C)C)n1C1C[C@H]2CC[C@@H](C1)N2CC[C@H](NC(=O)C1CCC(F)(F)CC1)c1ccccc1 (some centres not stated) returned TDP1 cell CPT -3.6% and TDP1 cell noCPT -9.2%.
Screening Cc1ccccc1CN1C(=O)c2ccccc2Sc2ccc(C(=O)NC3CCCC3)cc21 returned TDP1 cell CPT 16.4µM*, TDP1 inh 7.8% and TDP1 cell noCPT inconclusive.
`COc1ccc(NC(=O)Cn2c(=O)n(Cc3ccco3)c(=O)c3oc4ccccc4c32)cc1Cl` gave TDP1 cell CPT -18.3%, TDP1 inh 2.6% and TDP1 cell noCPT -29.0%.
Screening FC(F)(F)c1ccc(N2CCN(c3ncnc4c3nnn4Cc3ccccc3Cl)CC2)cc1 returned ELG1 repair inh inconclusive, TDP1 cell CPT inconclusive, Giardia killer 7.6, TDP1 inh 3.7%, IL-1B inflam inh 29.2 and TDP1 cell noCPT inconclusive.
For COc1ccc(-c2cc(C)no2)cc1S(=O)(=O)N(C)c1ccc(C)cc1 the results were ELG1 repair inh -24.8%, TDP1 cell CPT 10.3µM*, Giardia killer -10.4, TDP1 inh -0.3%, IL-1B inflam inh 24.2 and TDP1 cell noCPT 9.2µM*.
Screening CC(=O)C1C(C)CC2C3CCC4CC(=O)CCC4(C)C3CCC21C (configuration not stated) returned TDP1 cell CPT inconclusive, Giardia killer -13.7, IL-1B inflam inh 10.8 and TDP1 cell noCPT 20.6µM*.
`Cc1nc2cc(NC(=O)[C@@H]3C[C@@H](Sc4ccccn4)CN3Cc3cccc(Cl)c3)ccc2s1` gave TDP1 cell CPT 13.7%[9.04 µM] and TDP1 cell noCPT -22.1%.
`COc1ccccc1-c1nccc(Nc2ccc(F)cc2)n1` gave TDP1 cell CPT 23.1µM* and TDP1 cell noCPT inconclusive.
Cc1nc(-c2ccc(S(=O)(=O)N3CCN(c4ccc(F)cc4)CC3)cc2)co1 was read as TDP1 cell CPT inconclusive, TDP1 inh 3.3% and TDP1 cell noCPT inconclusive.
For COc1cc2ncnc(NCc3ccccc3C)c2cc1OC the results were ELG1 repair inh inconclusive, TDP1 cell CPT inconclusive, Giardia killer 15.6, TDP1 inh 0.0%, IL-1B inflam inh -14.9 and TDP1 cell noCPT inconclusive.
`COc1cccc(-c2nnc(SCC(=O)N(C)c3ccccc3)o2)c1` gave TDP1 cell CPT inconclusive, TDP1 inh 0.5% and TDP1 cell noCPT 10.3µM*.
`Nc1ccc2nc[nH]c2c1` gave ELG1 repair inh -0.5%, TDP1 cell CPT -21.6%, Giardia killer 18.5, TDP1 inh 7.7%, IL-1B inflam inh 35.6 and TDP1 cell noCPT -18.8%.
